The supplement of paper PMC6607015
Structures can show the parent of a compound that is named as a salt.

What was measured:
Conditions in all cases: compound concentration in added solution (µM; 5 µl added to 20 µl cells): 10; 18 h
A431 [1] = assay: LBPA endosome anti-LBPA integrated intensity (sum per cell), Z-score; higher = more LBPA staining
Outline: (§1)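 Each value is a Z-score normalised in AcuityXpress from per-cell integrated LBPA or filipin intensity, taken over the whole cell or within LBPA endosomes. Duplicate 384-well imaging plates held 5 µl of 10 µM compound solution, onto which 3,500 HeLa MZ or A431 cells in 20 µl were seeded per well. After 18 h the cells were fixed in 4% PFA, stained with 6C4 anti-LBPA antibody, filipin, propidium iodide and CellTracker green, imaged four times per well at 20× and segmented in MetaXpress.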

HeLa MZ [2] = assay: as above
Outline: as §1

A431 [3] = assay: whole-cell filipin (free cholesterol) integrated intensity, Z-score; higher = more cholesterol staining
Outline: as §1

HeLa MZ [4] = assay: as above
Outline: as §1

A431 [5] = assay: filipin (cholesterol) integrated intensity within LBPA endosomes, Z-score; higher = more cholesterol in LBPA endosomes
Outline: as §1

HeLa MZ [6] = assay: as above
Outline: as §1

SMILES	LBPA endosome anti-LBPA integrated intensity (z-score) (A431 [1])	LBPA endosome anti-LBPA integrated intensity (z-score) (HeLa MZ [2])	whole-cell filipin (z-score) (A431 [3])	whole-cell filipin (z-score) (HeLa MZ [4])	filipin (z-score) (A431 [5])	filipin (z-score) (HeLa MZ [6])
C=C1/C(=C\C=C2/CCC[C@]3(C)[C@@H]([C@H](C)CCCC(C)C)CC[C@@H]23)C[C@@H](O)C[C@@H]1O [Alfacalcidol]	0.0439	-0.204	-0.362	-0.701	-0.145	-0.743
CCC(C)(CN(C)C)OC(=O)c1ccccc1 (stereo not drawn) [Amyleine hydrochloride]	-0.517	0.00392	-0.884	-0.337	-0.528	-0.471
OCCN1C[C@H](O)[C@@H](O)[C@H](O)[C@H]1CO [Miglitol]	-0.534	-0.285	-0.628	-0.643	-0.487	-0.578
Clc1ccc(Cn2c(CN3CCCC3)nc3ccccc32)cc1 [Clemizole hydrochloride]	0.145	0.955	0.228	-0.285	0.0324	-0.147
CN(C)CCOC(C)(c1ccccc1)c1ccccn1 (stereo not drawn) [Doxylamine succinate]	-0.48	0.575	-0.578	-0.502	-0.488	-0.154
CC(CCc1ccc(O)cc1)NCCc1ccc(O)c(O)c1 (stereo not drawn) [Dobutamine hydrochloride]	-0.212	0.142	-0.349	-0.893	-0.473	-0.28
CC(=O)[C@H]1CC[C@H]2[C@@H]3C[C@H](C)C4=CC(=O)CC[C@]4(C)[C@H]3[C@@H](O)C[C@]12C [Medrysone]	1.76	1	0.12	0.163	0.432	0.0722
CC1(C)S[C@@H]2[C@H](NC(=O)[C@H](N)c3ccc(O)cc3)C(=O)N2[C@H]1C(=O)O [Amoxicillin]	-0.419	0.0287	-0.393	-0.0853	-0.524	-0.539
N[C@@H](C(=O)N[C@@H]1C(=O)N2C(C(=O)O)=C(Cl)CS[C@H]12)c1ccccc1 [Cefaclor hydrate]	-0.551	-0.828	-0.722	-0.368	-0.522	-0.558
CCCCC[C@H](O)/C=C/[C@@H]1[C@@H](C/C=C\CCCC(=O)O)[C@@H](O)C[C@H]1O [Dinoprost trometamol]	-0.294	-0.303	-0.632	-0.582	-0.462	-0.236
CC(=O)c1ccc2c(c1)N(CCCN(C)C)c1ccccc1S2 [Acetopromazine maleate salt]	1.92	2.14	0.736	-0.149	1.18	1.7
CC[N+](CC)(CC)CCOc1cccc(OCC[N+](CC)(CC)CC)c1OCC[N+](CC)(CC)CC [Gallamine triethiodide]	-0.558	-0.807	-0.891	-0.384	-0.526	-0.576
O=C(O)c1cn(-c2ccc(F)cc2)c2cc(N3CCNCC3)c(F)cc2c1=O [Sarafloxacin]	-0.35	-0.0848	0.000583	-0.426	-0.428	-0.434
O=C1CCC(N2C(=O)c3ccccc3C2=O)C(=O)N1 (stereo not drawn) [Thalidomide]	-0.476	-0.403	-0.887	-1.09	-0.544	-0.68
N#Cc1ccc(C(c2ccc(C#N)cc2)n2cncn2)cc1 [Letrozole]	-0.371	0.276	0.375	0.337	-0.552	-0.548
CC/C(=C(/CC)c1ccc(O)cc1)c1ccc(O)cc1 [Diethylstilbestrol]	-0.432	-0.702	-0.0535	-0.813	-0.37	-0.493
Cc1ncc(CO)c(CO)c1O [Pyridoxine hydrochloride]	-0.469	-0.56	-0.385	-0.528	-0.475	-0.596
Nc1cc(N2CCCCC2)nc(N)[n+]1[O-] [Minoxidil]	-0.316	-0.257	-0.274	0.345	-0.426	-0.263
C=C1c2c(Cl)ccc(O)c2C(=O)C2=C(O)[C@]3(O)C(=O)C(C(N)=O)=C(O)[C@@H](N(C)C)[C@@H]3[C@@H](O)[C@H]12.O=C(O)c1cc(S(=O)(=O)O)ccc1O [Meclocycline sulfosalicylate]	-0.505	-0.19	-0.811	-1.34	-0.554	-0.823

SMILES	LBPA endosome anti-LBPA integrated intensity (z-score) (A431 [1])	LBPA endosome anti-LBPA integrated intensity (z-score) (HeLa MZ [2])	whole-cell filipin (z-score) (A431 [3])	whole-cell filipin (z-score) (HeLa MZ [4])	filipin (z-score) (A431 [5])	filipin (z-score) (HeLa MZ [6])
COc1ccc2[nH]cc(CCNC(C)=O)c2c1 [Melatonin]	-0.518	0.193	-0.621	-0.435	-0.528	-0.543
CCCCC[C@H](O)/C=C/[C@H]1[C@H](O)CC(=O)[C@@H]1CCCCCCC(=O)O [Alprostadil]	-0.322	-0.486	0.113	-0.324	-0.323	-0.34
Nc1nc(=S)c2ncn([C@@H]3O[C@H](CO)[C@@H](O)[C@H]3O)c2[nH]1 [Thioguanosine]	-0.355	1.49	-1.06	-0.863	-0.656	-0.626
Cc1ccc(Cl)c(Nc2ccccc2C(=O)O)c1Cl [Meclofenamic acid sodium salt monohydrate]	-0.528	-0.676	-0.856	-0.416	-0.531	-0.606
C[C@]12CC[C@@H]3c4ccc(O)cc4CC[C@H]3[C@@H]1C[C@@H](O)[C@@H]2O [Estriol]	-0.219	0.135	-0.24	-0.552	-0.367	-0.397
C[C@H](CCC(=O)O)[C@H]1CC[C@H]2[C@@H]3C(=O)C[C@@H]4CC(=O)CC[C@]4(C)[C@H]3CC(=O)[C@]12C [Dehydrocholic acid]	-0.567	-0.186	-0.785	-0.553	-0.549	-0.532
CN1Cc2c(N)cccc2C(c2ccccc2)C1 (stereo not drawn) [Nomifensine maleate]	-0.419	0.114	-0.627	-0.396	-0.47	-0.516
Clc1ccc(C(Cn2ccnc2)OCc2csc3c(Cl)cccc23)c(Cl)c1 (stereo not drawn) [Sertaconazole nitrate]	-0.364	1.08	0.486	1.1	-0.139	0.708
CN1CCN(CCCN2c3ccccc3Sc3ccc(S(=O)(=O)N(C)C)cc32)CC1 [Thioproperazine dimesylate]	2.72	1.97	0.546	-0.109	2.28	2.33
N=C(N)NS(=O)(=O)c1ccc(N)cc1 [Sulfaguanidine]	-0.422	-1.14	-0.502	-0.128	-0.444	-0.493
N=C(N)N/N=C/c1c(Cl)cccc1Cl [Guanabenz acetate]	2.17	0.543	1.23	-0.116	1.62	0.458
CN1CCCCC1CCN1c2ccccc2Sc2ccc([S+](C)[O-])cc21 (stereo not drawn) [Mesoridazine besylate]	0.975	2.18	0.066	0.244	0.618	1.37
CC(C)Cc1ccc([C@H](C)C(=O)O)cc1 [S-(+)-ibuprofen]	-0.498	-0.256	-0.555	-0.301	-0.443	-0.51
Cc1ccc2c(c1)c1c3n2CCNC3CCC1 (stereo not drawn) [Pirlindole mesylate]	0.0753	0.024	0.654	0.474	0.437	0.263
CO[C@@H]1[C@@H](O[C@@H]2O[C@H](C)[C@@H](O[C@H]3C[C@@](C)(O)[C@@H](OC(=O)CC(C)C)[C@H](C)O3)[C@H](N(C)C)[C@H]2O)[C@@H](CC=O)C[C@@H](C)[C@@H](O)/C=C/C=C/C[C@@H](C)OC(=O)C[C@H]1OC(C)=O [Josamycin]	0.115	-0.222	-0.459	-0.645	-0.106	-0.348
CCCN(CCC)CCc1cccc2c1CC(=O)N2 [Ropinirole HCl]	-0.0677	0.764	-0.368	0.26	-0.342	0.248
NC(=O)NC1NC(=O)NC1=O (stereo not drawn) [Allantoin]	-0.71	-1.01	-1.02	-0.573	-0.456	-0.604
CCN(Cc1ccncc1)C(=O)C(CO)c1ccccc1 (stereo not drawn) [Tropicamide]	-0.503	-0.535	-0.78	-0.974	-0.52	-0.592
CC(C)c1c(C(=O)Nc2ccccc2)c(-c2ccccc2)c(-c2ccc(F)cc2)n1CC[C@@H](O)C[C@@H](O)CC(=O)O [Atorvastatin]	-0.737	-0.992	-0.0189	-0.402	-0.543	-0.45
